What all share (assay): DAPPL (digital affinity profiling via proximity ligation, sequencing); 10 mM Tris-HCl pH 7.5, 50 mM NaCl, 1 mM DTT, 4% glycerol, room temperature, 30 min; GST-TFs on glutathione beads, 16-mer random dsDNA library, 0.1% formaldehyde crosslink after washing; high values mean tight binding
The target of one test is T1, FEV (Homo sapiens, UniProt Q99581 1-238).
T1 sequence: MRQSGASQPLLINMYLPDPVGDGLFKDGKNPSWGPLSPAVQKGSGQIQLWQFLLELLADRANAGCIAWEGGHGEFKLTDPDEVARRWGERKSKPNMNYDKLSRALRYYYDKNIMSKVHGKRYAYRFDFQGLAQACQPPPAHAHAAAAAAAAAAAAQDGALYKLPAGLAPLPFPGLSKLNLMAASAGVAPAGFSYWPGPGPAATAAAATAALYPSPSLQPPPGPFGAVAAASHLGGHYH
The following applies: protein: recombinant; tags: N-terminal GST; dsDNA, one strand shown. The essentials: (§1)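 Each value of binding signal is a hexamer's read frequency for a factor divided by the same hexamer's frequency in the tag-only sample. Barcoded, bead-captured GST fusions of human transcription factors made in yeast were pooled with that sample and incubated with 200 nmole of a random double-stranded 16-mer DNA library in Tris/NaCl/DTT/glycerol buffer at room temperature for 30 min. Washing, 0.1% formaldehyde crosslinking, proximity ligation, PCR and Illumina NextSeq500 sequencing followed.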

For another test, the target named is ETV5 (Homo sapiens, UniProt P41161 1-510). As to conditions: protein: recombinant; tags: N-terminal GST; dsDNA, one strand shown. An outline of the steps: as §1
Chain of ETV5 (P41161 whole entry): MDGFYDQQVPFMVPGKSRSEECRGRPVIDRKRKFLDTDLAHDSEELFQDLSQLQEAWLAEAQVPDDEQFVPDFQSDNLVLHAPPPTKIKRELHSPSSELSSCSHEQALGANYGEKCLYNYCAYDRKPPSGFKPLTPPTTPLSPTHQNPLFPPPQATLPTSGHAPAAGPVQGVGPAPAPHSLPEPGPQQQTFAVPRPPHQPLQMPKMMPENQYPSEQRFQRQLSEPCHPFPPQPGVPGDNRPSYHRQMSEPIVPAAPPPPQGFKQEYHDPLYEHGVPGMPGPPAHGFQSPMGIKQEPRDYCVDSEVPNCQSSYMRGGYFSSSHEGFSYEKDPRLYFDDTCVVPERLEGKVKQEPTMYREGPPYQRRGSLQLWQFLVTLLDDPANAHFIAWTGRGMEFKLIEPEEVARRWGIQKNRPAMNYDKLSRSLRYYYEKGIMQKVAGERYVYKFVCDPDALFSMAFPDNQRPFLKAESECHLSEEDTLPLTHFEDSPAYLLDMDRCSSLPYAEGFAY
Another test deals with HSF1 (Homo sapiens, UniProt Q00613 1-529). As to conditions: protein: recombinant; tags: N-terminal GST; chain copies: 3; dsDNA, one strand shown. An outline of the steps:
as §1

The target in the next test is T2, SPIC (Homo sapiens, UniProt Q8N5J4 1-248).
T2 sequence: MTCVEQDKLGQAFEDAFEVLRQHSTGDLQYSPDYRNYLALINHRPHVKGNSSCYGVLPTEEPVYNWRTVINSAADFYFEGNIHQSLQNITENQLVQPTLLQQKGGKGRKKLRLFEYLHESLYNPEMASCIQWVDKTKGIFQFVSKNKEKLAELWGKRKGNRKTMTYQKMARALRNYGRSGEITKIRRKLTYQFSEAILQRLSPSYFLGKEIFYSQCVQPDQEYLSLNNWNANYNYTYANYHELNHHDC
The following applies: protein: recombinant; tags: N-terminal GST; dsDNA, one strand shown. An outline of the steps:
as §1

A further test has as its target ELF4 (Homo sapiens, UniProt Q99607 1-663). The following applies: protein: recombinant; tags: N-terminal GST; dsDNA, one strand shown. The essentials:
as §1

Another test has as its target T3, ELK4 (Homo sapiens, UniProt P28324-2 1-405).
T3 sequence: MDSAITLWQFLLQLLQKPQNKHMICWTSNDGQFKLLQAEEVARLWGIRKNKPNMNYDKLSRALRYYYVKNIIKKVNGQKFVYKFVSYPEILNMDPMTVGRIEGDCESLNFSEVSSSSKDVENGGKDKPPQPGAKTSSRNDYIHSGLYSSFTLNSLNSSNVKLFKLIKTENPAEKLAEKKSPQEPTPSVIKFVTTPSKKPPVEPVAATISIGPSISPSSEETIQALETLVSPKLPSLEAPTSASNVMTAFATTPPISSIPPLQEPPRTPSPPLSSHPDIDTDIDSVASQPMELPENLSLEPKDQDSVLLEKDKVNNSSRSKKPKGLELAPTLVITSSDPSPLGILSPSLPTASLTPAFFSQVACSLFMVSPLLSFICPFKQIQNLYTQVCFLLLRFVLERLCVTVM
The following applies: protein: recombinant; tags: N-terminal GST; dsDNA, one strand shown. The essentials: as §1

A further test addresses T4, ETV2 (Homo sapiens, UniProt O00321 1-342).
T4 sequence: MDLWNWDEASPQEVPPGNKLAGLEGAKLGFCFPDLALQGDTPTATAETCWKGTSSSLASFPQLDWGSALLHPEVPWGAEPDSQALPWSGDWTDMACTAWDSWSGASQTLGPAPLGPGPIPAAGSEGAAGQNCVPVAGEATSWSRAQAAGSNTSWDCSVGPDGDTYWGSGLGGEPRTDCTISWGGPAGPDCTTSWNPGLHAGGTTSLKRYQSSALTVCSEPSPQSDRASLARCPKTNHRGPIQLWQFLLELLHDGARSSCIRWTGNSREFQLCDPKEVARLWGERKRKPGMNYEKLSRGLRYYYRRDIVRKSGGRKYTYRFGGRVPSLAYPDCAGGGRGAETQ
The following applies: protein: recombinant; tags: N-terminal GST; dsDNA, one strand shown. An outline of the steps:
as §1

The next test deals with T5, ELF3 (Homo sapiens, UniProt P78545 1-371).
T5 sequence: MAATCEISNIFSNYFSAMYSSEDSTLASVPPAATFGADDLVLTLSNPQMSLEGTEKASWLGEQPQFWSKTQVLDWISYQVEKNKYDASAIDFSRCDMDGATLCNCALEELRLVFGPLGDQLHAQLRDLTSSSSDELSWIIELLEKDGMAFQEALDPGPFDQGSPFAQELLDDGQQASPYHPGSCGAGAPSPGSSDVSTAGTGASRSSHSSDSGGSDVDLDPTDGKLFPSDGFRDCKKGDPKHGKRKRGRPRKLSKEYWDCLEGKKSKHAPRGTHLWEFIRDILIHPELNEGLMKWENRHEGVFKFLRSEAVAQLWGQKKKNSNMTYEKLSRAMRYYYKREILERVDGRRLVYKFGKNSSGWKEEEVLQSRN
The following applies: protein: recombinant; tags: N-terminal GST; dsDNA, one strand shown. The essentials: as §1

A further test concerns the target CRX (Homo sapiens, UniProt O43186 1-299). As to conditions: protein: recombinant; tags: N-terminal GST; dsDNA, one strand shown. The essentials:
as §1

Another test concerns the target ETV1 (Homo sapiens, UniProt P50549 1-477). The following applies: protein: recombinant; tags: N-terminal GST; dsDNA, one strand shown. An outline of the steps: as §1
A further test deals with T6, ERF (Homo sapiens, UniProt P50548 1-548).
T6 sequence: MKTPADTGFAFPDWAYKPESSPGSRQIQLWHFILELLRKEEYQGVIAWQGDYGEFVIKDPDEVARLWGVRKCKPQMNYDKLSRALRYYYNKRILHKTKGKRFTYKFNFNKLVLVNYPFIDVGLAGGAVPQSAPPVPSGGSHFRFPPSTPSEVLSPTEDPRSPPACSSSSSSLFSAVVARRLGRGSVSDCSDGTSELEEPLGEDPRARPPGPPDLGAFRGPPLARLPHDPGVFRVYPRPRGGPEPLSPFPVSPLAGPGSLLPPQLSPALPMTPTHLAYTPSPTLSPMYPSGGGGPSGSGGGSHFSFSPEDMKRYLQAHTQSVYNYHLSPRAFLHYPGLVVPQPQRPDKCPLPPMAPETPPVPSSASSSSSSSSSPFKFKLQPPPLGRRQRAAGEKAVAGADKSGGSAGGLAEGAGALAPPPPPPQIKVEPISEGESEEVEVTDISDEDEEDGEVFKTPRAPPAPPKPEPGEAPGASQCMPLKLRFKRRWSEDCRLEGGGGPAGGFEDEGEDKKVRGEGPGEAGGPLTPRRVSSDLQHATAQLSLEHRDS
The following applies: protein: recombinant; tags: N-terminal GST; dsDNA, one strand shown. The essentials: as §1

For the next test, the target named is T7, ETV3L (Homo sapiens, UniProt Q6ZN32 1-361).
T7 sequence: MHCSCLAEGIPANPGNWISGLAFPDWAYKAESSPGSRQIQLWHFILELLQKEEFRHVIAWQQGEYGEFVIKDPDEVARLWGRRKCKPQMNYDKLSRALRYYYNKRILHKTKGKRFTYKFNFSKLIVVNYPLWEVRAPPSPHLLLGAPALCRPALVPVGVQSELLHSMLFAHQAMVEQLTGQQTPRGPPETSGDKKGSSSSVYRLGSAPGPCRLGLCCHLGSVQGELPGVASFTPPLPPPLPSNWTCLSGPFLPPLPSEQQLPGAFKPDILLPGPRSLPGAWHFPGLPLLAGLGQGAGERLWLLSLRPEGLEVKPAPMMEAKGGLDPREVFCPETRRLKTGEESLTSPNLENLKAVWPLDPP
As to conditions: protein: recombinant; tags: N-terminal GST; dsDNA, one strand shown. The essentials:
as §1

The target of the next test is T8, ETS2 (Homo sapiens, UniProt P15036 1-469).
T8 sequence: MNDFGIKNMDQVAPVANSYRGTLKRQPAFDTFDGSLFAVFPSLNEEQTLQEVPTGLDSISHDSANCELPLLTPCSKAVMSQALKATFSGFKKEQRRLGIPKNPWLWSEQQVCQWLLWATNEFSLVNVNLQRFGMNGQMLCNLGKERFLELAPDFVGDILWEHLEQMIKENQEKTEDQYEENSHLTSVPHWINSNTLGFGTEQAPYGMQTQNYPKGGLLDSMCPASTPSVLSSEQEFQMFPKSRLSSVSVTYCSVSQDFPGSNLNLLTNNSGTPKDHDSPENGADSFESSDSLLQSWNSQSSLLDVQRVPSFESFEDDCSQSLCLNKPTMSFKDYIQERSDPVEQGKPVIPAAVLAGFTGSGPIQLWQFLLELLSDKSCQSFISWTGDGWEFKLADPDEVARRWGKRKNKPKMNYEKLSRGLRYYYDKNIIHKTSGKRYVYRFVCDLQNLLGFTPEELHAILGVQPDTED
The following applies: protein: recombinant; tags: N-terminal GST; dsDNA, one strand shown. An outline of the steps:
as §1

In another test the target is T9, SPDEF (Homo sapiens, UniProt O95238 1-335).
T9 sequence: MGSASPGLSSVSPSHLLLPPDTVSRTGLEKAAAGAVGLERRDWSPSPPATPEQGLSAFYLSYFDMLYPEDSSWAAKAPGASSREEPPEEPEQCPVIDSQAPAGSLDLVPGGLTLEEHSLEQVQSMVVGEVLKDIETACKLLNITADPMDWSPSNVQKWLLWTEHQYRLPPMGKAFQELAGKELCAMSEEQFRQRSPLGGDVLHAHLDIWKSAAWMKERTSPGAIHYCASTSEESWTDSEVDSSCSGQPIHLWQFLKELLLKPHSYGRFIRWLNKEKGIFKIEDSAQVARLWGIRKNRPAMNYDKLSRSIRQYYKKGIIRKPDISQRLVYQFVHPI
As to conditions: protein: recombinant; tags: N-terminal GST; dsDNA, one strand shown. An outline of the steps: as §1

The next test has as its target T10, ETV7 (Homo sapiens, UniProt Q9Y603 1-341).
T10 sequence: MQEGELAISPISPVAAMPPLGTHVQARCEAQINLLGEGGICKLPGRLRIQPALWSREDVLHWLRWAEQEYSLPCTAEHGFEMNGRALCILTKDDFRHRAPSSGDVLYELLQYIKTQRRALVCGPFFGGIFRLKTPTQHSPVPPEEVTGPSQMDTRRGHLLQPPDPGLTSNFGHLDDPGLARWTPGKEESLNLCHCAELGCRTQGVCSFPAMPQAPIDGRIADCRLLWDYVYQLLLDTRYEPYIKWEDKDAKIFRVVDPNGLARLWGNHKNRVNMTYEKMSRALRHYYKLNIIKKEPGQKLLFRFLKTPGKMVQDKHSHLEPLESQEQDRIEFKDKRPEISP
The following applies: protein: recombinant; tags: N-terminal GST; dsDNA, one strand shown. The essentials: as §1

Another test deals with T11, ELF5 (Homo sapiens, UniProt Q9UKW6-2 1-255).
T11 sequence: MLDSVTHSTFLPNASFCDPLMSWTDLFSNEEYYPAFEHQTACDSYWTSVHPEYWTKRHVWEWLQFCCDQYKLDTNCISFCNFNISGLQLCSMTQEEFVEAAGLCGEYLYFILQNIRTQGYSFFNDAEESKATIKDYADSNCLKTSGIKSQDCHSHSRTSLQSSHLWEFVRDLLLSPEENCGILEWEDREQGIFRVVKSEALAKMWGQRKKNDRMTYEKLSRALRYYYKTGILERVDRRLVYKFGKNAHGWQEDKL
As to conditions: protein: recombinant; tags: N-terminal GST; dsDNA, one strand shown. An outline of the steps: as §1

A further test addresses T12, ETV3 (Homo sapiens, UniProt P41162-2 1-143).
T12 sequence: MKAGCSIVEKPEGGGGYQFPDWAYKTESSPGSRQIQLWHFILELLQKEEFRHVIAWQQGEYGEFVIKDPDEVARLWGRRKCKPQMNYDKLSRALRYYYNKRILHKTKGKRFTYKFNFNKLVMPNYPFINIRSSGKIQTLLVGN
As to conditions: protein: recombinant; tags: N-terminal GST; dsDNA, one strand shown. An outline of the steps:
as §1

The target in another test is ETV6 (Homo sapiens, UniProt P41212 1-452). As to conditions: protein: recombinant; tags: N-terminal GST; dsDNA, one strand shown. An outline of the steps:
as §1

Chain of ETV6 (P41212 whole entry): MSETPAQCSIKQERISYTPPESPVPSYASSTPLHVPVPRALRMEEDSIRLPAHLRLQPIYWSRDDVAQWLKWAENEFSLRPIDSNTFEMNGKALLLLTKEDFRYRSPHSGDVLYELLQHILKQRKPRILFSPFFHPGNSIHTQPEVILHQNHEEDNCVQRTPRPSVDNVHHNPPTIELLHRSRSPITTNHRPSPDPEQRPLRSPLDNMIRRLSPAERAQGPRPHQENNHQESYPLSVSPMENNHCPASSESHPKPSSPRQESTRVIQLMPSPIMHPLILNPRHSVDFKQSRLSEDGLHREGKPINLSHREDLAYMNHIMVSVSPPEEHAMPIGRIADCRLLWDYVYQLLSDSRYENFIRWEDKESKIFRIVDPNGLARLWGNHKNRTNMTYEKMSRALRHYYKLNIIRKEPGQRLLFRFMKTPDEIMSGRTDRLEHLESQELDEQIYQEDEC
Chain of CRX (O43186 whole entry): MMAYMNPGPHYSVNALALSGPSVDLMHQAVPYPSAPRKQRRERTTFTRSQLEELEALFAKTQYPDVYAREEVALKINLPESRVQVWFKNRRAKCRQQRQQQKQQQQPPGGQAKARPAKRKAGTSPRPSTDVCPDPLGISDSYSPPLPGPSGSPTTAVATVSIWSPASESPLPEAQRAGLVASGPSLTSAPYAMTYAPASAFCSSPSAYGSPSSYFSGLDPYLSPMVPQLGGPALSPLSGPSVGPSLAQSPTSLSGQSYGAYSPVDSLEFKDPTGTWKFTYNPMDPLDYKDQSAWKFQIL
Chain of HSF1 (Q00613 whole entry): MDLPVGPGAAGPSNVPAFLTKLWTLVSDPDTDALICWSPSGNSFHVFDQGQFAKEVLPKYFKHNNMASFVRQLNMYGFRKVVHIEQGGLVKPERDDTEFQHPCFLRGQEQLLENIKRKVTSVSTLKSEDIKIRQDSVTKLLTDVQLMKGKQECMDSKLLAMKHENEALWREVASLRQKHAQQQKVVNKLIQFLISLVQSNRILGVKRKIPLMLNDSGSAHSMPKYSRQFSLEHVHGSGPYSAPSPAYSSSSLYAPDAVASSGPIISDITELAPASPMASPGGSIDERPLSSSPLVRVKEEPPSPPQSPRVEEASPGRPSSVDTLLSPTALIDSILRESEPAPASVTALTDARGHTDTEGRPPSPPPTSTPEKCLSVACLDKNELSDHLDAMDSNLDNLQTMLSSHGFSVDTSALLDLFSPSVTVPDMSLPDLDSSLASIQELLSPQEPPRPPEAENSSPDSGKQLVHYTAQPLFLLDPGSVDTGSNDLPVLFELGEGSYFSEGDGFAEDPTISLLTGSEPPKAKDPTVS
Chain of ELF4 (Q99607 whole entry): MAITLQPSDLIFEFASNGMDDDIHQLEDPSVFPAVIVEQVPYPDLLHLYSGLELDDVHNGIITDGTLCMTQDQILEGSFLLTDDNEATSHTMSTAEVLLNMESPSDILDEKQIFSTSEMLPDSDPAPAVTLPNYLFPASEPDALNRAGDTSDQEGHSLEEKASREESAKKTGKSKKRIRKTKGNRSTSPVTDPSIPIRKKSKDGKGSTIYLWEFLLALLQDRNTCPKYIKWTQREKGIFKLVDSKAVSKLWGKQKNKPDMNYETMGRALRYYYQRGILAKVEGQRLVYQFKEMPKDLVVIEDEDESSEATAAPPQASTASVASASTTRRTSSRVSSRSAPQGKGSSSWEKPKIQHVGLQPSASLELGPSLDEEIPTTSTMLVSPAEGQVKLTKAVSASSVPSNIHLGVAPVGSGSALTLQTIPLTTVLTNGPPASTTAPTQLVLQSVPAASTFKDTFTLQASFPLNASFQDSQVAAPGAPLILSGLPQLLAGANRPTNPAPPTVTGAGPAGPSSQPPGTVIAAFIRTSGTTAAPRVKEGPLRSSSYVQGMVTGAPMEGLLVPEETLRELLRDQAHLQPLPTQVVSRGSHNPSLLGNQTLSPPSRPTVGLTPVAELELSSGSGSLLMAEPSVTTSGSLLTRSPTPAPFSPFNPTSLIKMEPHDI
Chain of ETV1 (P50549 whole entry): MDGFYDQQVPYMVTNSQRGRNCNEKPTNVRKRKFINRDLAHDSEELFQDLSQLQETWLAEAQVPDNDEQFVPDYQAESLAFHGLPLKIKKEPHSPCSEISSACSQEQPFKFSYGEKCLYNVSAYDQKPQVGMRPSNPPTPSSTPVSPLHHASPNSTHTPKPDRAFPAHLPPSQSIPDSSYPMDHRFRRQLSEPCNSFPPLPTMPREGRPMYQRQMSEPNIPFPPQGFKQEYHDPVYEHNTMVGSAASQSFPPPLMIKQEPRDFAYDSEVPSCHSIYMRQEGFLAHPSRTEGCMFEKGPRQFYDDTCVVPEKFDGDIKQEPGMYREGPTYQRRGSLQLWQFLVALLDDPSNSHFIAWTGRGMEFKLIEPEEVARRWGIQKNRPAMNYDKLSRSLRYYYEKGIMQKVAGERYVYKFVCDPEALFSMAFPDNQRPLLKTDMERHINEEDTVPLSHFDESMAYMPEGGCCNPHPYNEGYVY

Take CATTTG: the binding signal with FEV was 1.21 fold enrichment (6-mer frequency, TF over GST control); with ETV5, 1.24 fold enrichment (6-mer frequency, TF over GST control); with HSF1 it was 1.13 fold enrichment (6-mer frequency, TF over GST control); in the test with SPIC it was 1.15 fold enrichment (6-mer frequency, TF over GST control); with ELF4 it was 1.26 fold enrichment (6-mer frequency, TF over GST control); with ELK4 it was 1.26 fold enrichment (6-mer frequency, TF over GST control). In addition, the binding signal is 1.29 fold enrichment (6-mer frequency, TF over GST control) in the test with ETV2; 1.49 fold enrichment (6-mer frequency, TF over GST control) with ELF3; 1.07 fold enrichment (6-mer frequency, TF over GST control) in the test with CRX; 1.32 fold enrichment (6-mer frequency, TF over GST control) in the test with ETV1; 1.4 fold enrichment (6-mer frequency, TF over GST control) in the test with ERF; 1.25 fold enrichment (6-mer frequency, TF over GST control) in the test with ETV3L. The binding signal with ETS2 is 1.31 fold enrichment (6-mer frequency, TF over GST control); in the test with SPDEF, 1.25 fold enrichment (6-mer frequency, TF over GST control); with ETV7, 1.3 fold enrichment (6-mer frequency, TF over GST control); with ELF5 it was 1.18 fold enrichment (6-mer frequency, TF over GST control); with ETV3 it was 1.25 fold enrichment (6-mer frequency, TF over GST control); in the test with ETV6 it was 1.21 fold enrichment (6-mer frequency, TF over GST control).
